Activity calls are given as the source filed them. A call without a number means that no potency is given here. The call rests on the fitted dose curve.
What follows are compounds tested against Acetylcholinesterase (Homo sapiens) (UniProt P22303) (assay: Acetylcholinesterase (AChE) small molecule antagonists: enzyme-based qHTS assay (AID 1347397; further: nearly all actives have a fitted effect of over 55% in size)). Conditions: Potency: AChE enzyme activity inhibition; series mostly up to 115 µM.
In short: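 rhAChE 50 mU/mL (dispensed) + cpd or DMSO, 30 min RT; add DTNB/acetylthiocholine cocktail, 10 min RT; colorimetric thiocholine readout. qHTS, 1536-well format.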

Acetylcholinesterase (Homo sapiens), sequence (P22303 whole entry, looked up): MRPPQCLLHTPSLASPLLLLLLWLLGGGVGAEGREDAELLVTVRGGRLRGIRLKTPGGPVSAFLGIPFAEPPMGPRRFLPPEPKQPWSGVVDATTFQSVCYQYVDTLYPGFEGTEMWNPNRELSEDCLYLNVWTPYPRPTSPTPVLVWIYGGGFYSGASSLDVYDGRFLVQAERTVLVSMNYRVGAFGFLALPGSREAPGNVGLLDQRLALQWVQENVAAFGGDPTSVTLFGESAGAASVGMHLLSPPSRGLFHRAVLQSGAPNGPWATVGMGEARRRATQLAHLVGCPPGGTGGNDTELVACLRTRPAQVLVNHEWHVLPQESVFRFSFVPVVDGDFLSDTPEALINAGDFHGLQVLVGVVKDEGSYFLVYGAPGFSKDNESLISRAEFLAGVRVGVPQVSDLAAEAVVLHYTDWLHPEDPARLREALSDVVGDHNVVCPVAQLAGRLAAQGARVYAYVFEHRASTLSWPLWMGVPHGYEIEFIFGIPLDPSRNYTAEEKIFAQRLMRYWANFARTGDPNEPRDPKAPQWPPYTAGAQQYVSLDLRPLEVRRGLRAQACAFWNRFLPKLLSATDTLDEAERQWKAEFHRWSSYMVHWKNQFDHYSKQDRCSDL

SMILES	Potency
Cc1cc(Cl)ccc1OCC(=O)O	inactive
C[C@]12CCC(=O)C=C1CC[C@@H]1[C@@H]2CC[C@]2(C)C(=O)CC[C@@H]12	inactive
O=C(O)COc1ccc(Cl)cc1Cl	inactive
C1CCC(NC2CCCCC2)CC1	inactive
C=CCOC(Cn1ccnc1)c1ccc(Cl)cc1Cl (configuration not stated)	inactive

The compounds below were run against Acetylcholinesterase (Homo sapiens) (UniProt P22303) (assay: Acetylcholinesterase (AChE) small molecule antagonists: enzyme-based qHTS assay with human liver microsomes (AID 1347399; further: nearly all actives have a fitted effect of over 60% in size)). Conditions: Potency: qHTS inhibition; series mostly up to 115 µM.
In short: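 Recombinant human AChE (50 mU/mL in the enzyme mix) and human liver microsomes (0.25 mg/mL final) were preincubated with compound and NADPH (0.25 mg/mL final) for 30 min at 37 C. Acetylthiocholine/DTNB was then added; thiocholine was read colorimetrically after 10 min at room temperature.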

SMILES	Potency
Cc1cc(Cl)ccc1OCC(=O)O	inactive
C[C@]12CCC(=O)C=C1CC[C@@H]1[C@@H]2CC[C@]2(C)C(=O)CC[C@@H]12	inactive
O=C(O)COc1ccc(Cl)cc1Cl	inactive
CCCCCCCCCCCCCCCCn1cc[n+](C)c1	inactive
C1CCC(NC2CCCCC2)CC1	inactive
C=CCOC(Cn1ccnc1)c1ccc(Cl)cc1Cl (configuration not stated)	inactive
CCCCCCCCCCn1cc[n+](C)c1	inactive

Reference: PubChem BioAssay (Tox21)
